Test results published in PubChem BioAssay AID1851 (National Center for Advancing Translational Sciences (NCATS), 2009).
Values joined by “and” are separate entries in the source; they are usually repeats but may differ in a detail not shown here. Identical values can stand only once. Out of some 16,000 compounds screened, about 5,800 (36%) were called active. Inconclusive results (about 23%) are left out. The call rests on the fitted dose curve; in most records, active means well fitted curve in the direction sought with a large enough effect; inconclusive means small, poorly fitted or top-dose-only effect, or effect the other way; inactive means no such curve, though single readings can be large or run the other way. Some of the results follow. Some structures have more than one record in an assay (separate samples or runs), and their calls can disagree.

Target: Cytochrome P450 2C19 (Homo sapiens) (UniProt P33261)
Assay: Cytochrome panel assay with activity outcomes
Conditions: recombinant CYP, pro-luciferin dealkylation, luminescence, p450-cyp2c19; series mostly up to 57.1 µM; activity, negative = inhibition: at the top concentration
On the % scale 0 is the no-effect control and ±100 the full control effect.

Chain of Cytochrome P450 2C19 (Homo sapiens) (P33261 whole entry, looked up): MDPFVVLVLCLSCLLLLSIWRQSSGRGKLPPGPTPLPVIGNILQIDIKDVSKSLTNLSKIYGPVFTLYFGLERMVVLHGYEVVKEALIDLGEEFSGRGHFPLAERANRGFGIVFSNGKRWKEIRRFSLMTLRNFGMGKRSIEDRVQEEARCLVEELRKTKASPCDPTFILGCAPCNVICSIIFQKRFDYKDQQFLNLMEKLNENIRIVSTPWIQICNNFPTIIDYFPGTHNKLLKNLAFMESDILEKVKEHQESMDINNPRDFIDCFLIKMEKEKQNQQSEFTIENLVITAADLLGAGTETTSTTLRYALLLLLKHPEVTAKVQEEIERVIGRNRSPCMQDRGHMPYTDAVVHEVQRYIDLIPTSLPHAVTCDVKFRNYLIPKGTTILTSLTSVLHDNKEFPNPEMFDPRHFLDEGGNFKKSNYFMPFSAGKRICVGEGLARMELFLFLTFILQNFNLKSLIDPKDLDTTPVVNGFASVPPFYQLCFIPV

Structure (SMILES)	activity, negative = inhibition	AC50
CC(=O)NN1C(=O)c2ccc(Oc3ccc([N+](=O)[O-])cc3)cc2C1=O	-26.5% (inactive)	–
COc1ccc(NC(=O)CN(C)S(=O)(=O)c2ccc(Cl)cc2)c([N+](=O)[O-])c1	–	8.91 µM (active)
COc1cccc(CNC(=O)CCNC(=O)Cn2ccc3ccccc3c2=O)c1	1.62% (inactive)	–
COc1ccc(C(=O)NCC(=O)OCc2cccc(Br)c2)cc1	–	3.55 µM (active)
Cn1nc(C(F)(F)F)c(/C=N/OCc2c(Cl)cccc2Cl)c1Cl	–	0.282 µM (active)
Cc1cc(C(=O)CSC(=S)SC(C)(C)C)ccc1Cl	–	1 µM (active)
CCOC(=O)c1cc(-c2ccccc2)sc1NC(=O)C(C)(C)C	0.519% (inactive)	–
CCNc1ncc2nc(-c3ccc(F)cc3)c(=O)n(C)c2n1	12.1% (inactive)	–
Cc1ccc2c(c1)/C(=N/OC(=O)c1ccc(F)cc1)CCS2	-3.53% (inactive)	–
CC(=O)c1cccc(NS(=O)(=O)c2ccc(N/C=C\C(=O)c3ccc(F)cc3)cc2)c1	–	5.62 µM (active)
Cc1cc(Cc2c(C)c(C)c(Cc3cc(C)cc(C(C)(C)C)c3O)c(C)c2C)c(O)c(C(C)(C)C)c1	37.4% [at 11.4 µM] (inactive)	–
CNCC[C@@H](Oc1ccccc1C)c1ccccc1	11.6% (inactive)	–
COc1ccc(C2C(C#N)=C(N)Oc3n[nH]c(C)c32)cc1CN1CCN(c2ccc(F)cc2)CC1 (stereo not drawn)	–	5.01 µM (active)
O=C(c1ccncc1)N1CCC2(CCCN(C(c3ccccc3)c3ccccc3)C2)CC1	–	10 µM (active)
c1ccc2c(c1)ncn2-c1ccc(-c2ccnc(-c3ccncc3)n2)cc1	–	0.2 µM (active)
Clc1ccccc1NN(Cc1ccccn1)c1ccccc1Cl	–	3.98 µM (active)
CCOc1ccc2nc(SCc3ccccc3C#N)sc2c1	–	1.26 µM (active)
CCCCOc1ccc(C(=O)N/C(=C\c2cccc([N+](=O)[O-])c2)C(=O)OCCC)cc1	-1.17% (inactive)	–
COC(=O)c1cc(C#N)c(NCc2ccc(Cl)cc2Cl)nc1C	-14% (inactive)	–
S=C(S)NCCN1CCNCC1	-11.3% [at 11.4 µM] (inactive)	–
CCOc1ccc(Cl)cc1CNCCNCC(C)O (stereo not drawn)	23.2% (inactive)	–
C/C(=N/NC(=O)Cc1cccn1C)c1ccccc1	–	10 µM (active)
C[C@@H](c1ccccc1)N1C(=O)[C@H]2[C@@H]3[C@H](O)[C@H](O)CC(=O)[C@H]3CC[C@H]2C1=O	13.8% [at 11.4 µM] (inactive) and 0.79% [at 11.4 µM] (inactive)	–
CN1Cc2c(C(=O)OC(C)(C)C)ncn2-c2ccsc2C1=O	–	1.26 µM (active)

Structure (SMILES)	activity, negative = inhibition	AC50
N#Cc1cccc(-c2nc3cnc(N4CCOCC4)nc3n(C[C@H]3CCCO3)c2=O)c1	11.7% (inactive)	–
CC(NC(=O)CCSc1nc(-c2ccco2)cc(C(F)(F)F)n1)c1ccccc1 (stereo not drawn)	–	1.41 µM (active)
Cc1ccc(S(=O)(=O)O[C@H]2C[C@@H](C(C)(C)C)CC[C@@H]2c2ccccc2)cc1	–	3.16 µM (active)
COc1ccc(CNc2ccnc(-c3ccc4c(c3)OCO4)n2)c(OC)c1	–	2.51 µM (active)
CSc1nnc2c(n1)OC(C)N(C(=O)c1ccccc1)c1ccccc1-2 (stereo not drawn)	-22.2% (inactive)	–
COCCn1c(=O)c(CCc2ccccc2)nc2cnc(Oc3cccc(Cl)c3)nc21	–	15.8 µM (active)
O=C(Oc1ccccc1)N1CCC[C@@]2(CCN(c3ccccn3)C2)C1	–	5.01 µM (active)
CCc1nnc(SCc2ccc(OC(C)C)cc2)n1N	–	10 µM (active)
Cc1cccc(-n2cccc2)c1C#N	–	17.8 µM (active)
O=C(c1cccc(F)c1)N1CCC2(CC1)CCN(c1cccc(-c3ccccc3)c1)CC2	-26.8% (inactive)	–
O=C(CN1C(=O)c2ccccc2S1(=O)=O)Nc1ccccc1	-22% (inactive)	–
C[C@H](O/N=C1/[C@H]2O[C@@H]2[C@@H](O)[C@H]2[C@H]1CCn1c(=O)n(-c3ccccc3)c(=O)n12)c1cn([C@H](CO)Cc2ccccc2)nn1	20% [at 11.4 µM] (inactive) and 36.7% [at 11.4 µM] (inactive)	–
Cc1cc2ccccn2c1C(=O)c1nc(N2CCOCC2)ncc1Cl	–	7.94 µM (active)
Cc1[nH]c2ccccc2c1-c1cc(-c2cc(-c3c(C)[nH]c4ccccc34)on2)no1	0.833% [at 11.4 µM] (inactive)	–
O=C(c1ccco1)N1CCC2(CCCN(c3ccccc3)C2)CC1	-4.32% (inactive)	–
O=C(O)Cn1ccnc1[N+](=O)[O-]	4.05% [at 11.4 µM] (inactive)	–
COc1ccc(CNC(C)(C)C)cc1Cl	-4.36% (inactive)	–
COc1cccc2cc3c(=O)oc4ccccc4c3nc12	–	3.98 µM (active)
COCCCNC(=O)c1ccc2c(=O)n(CC3CCCO3)c(=S)[nH]c2c1 (stereo not drawn)	12% (inactive)	–
Cc1[nH]c2ccccc2c1/C=C(\C#N)C(=O)NC(C)c1ccccc1 (stereo not drawn)	–	11.2 µM (active)
CCN(CC)CCOC(=O)C(c1ccccc1)c1ccccc1	-12.6% [at 25.6 µM] (inactive)	–
CCNC(=S)N1CC(C)OC(C)C1 (stereo not drawn)	13.7% (inactive)	–
CCN1CCC[C@H]1CNC(=O)c1cc(S(N)(=O)=O)ccc1OC	-6.49% (inactive)	–
COc1ccc(-n2ccnc2SCC(=O)Nc2ccccc2)cc1	–	4.47 µM (active)

Structure (SMILES)	activity, negative = inhibition	AC50
Cc1ccc(S(=O)(=O)Nc2nc3ccccc3nc2N2CCc3ccccc3C2)cc1	–	5.01 µM (active)
CSC(=N)N	–	inactive and 631 nM (active)
O=C(CSc1nc2ccccc2o1)Nc1nc2ccccc2s1	–	1.78 µM (active)
CN(C)S(=O)(=O)Oc1cccc(C(=O)Nc2ccc(Cl)c(Cl)c2)c1	–	3.98 µM (active)
C#CCN1C(C)=C(C(=O)OC)[C@@H](c2cccc([N+](=O)[O-])c2)C(C(=O)OCC)=C1C	–	5.01 µM (active)
C=CCSc1nc(Oc2ccccc2)c2sccc2n1	–	2.24 µM (active)
CC(Oc1ccc(-c2ccccc2)c(F)c1)c1ccn(S(=O)(=O)c2ccc(Cl)cc2)n1 (stereo not drawn)	–	3.55 µM (active)
CC(C)N=C(N)/N=C(\N)Nc1ccc(Cl)cc1	-16.3% [at 25.6 µM] (inactive)	–
NC(N)=NC[C@@H]1CCCCCCN1	23.1% [at 11.4 µM] (inactive)	–
Cc1nc2cncnc2n(Cc2ccccc2)c1=O	–	0.158 µM (active)
Cc1nn(-c2ccccc2)c(C)c1/C=N/NC(=O)c1cc(-c2ccc(Cl)s2)[nH]n1	–	10 µM (active)
Cc1ccn2cc(CSc3ccccc3N)nc2c1	–	2.51 µM (active)
Cc1cccc(C(=O)Nc2nnc(-c3ccc(C(C)(C)C)cc3)s2)c1	-9.79% (inactive)	–
CC(Sc1nnc(Cc2cccs2)n1C1CCCCC1)C(N)=O (stereo not drawn)	–	39.8 µM (active)
C=C(CC)C(=O)c1ccc(OCC(=O)O)c(Cl)c1Cl	-9.62% [at 25.6 µM] (inactive)	–
CNc1nc(-c2ccc(N(C)C)cc2)nc2ccccc12	–	25.1 µM (active)
CCC/C=C(\CCC)C(NC(=O)Cc1ccccc1)c1ccc(C(=O)OC)cc1 (stereo not drawn)	–	2.51 µM (active)
CCOc1cc2[nH]c(=O)n(CCC(=O)NCc3ccc(OC)cc3)c(=O)c2cc1OCC	-16.3% (inactive)	–
COc1ccc(NC(=O)N2CCCC3(CCN(S(C)(=O)=O)CC3)C2)cc1	-3.07% (inactive)	–
C=CCOC(=O)C1=C(C)NC(SCC(=O)OCC)=C(C#N)C1c1ccc(C)cc1 (stereo not drawn)	–	2.82 µM (active)
NC(N)=[N+]1CCc2ccccc2C1	32% (inactive)	–
O=C(c1ccccc1)c1ccc(OCC(O)CN2CCN(Cc3ccccc3)CC2)cc1 (stereo not drawn)	–	4.47 µM (active)
CN=c1nc(-c2ccccc2)n(-c2ccccc2)s1	–	3.16 µM (active)
COC(=O)[C@@]1(Cc2ccc(OC)cc2)[C@H]2c3cc(C(=O)N4CCCC4)n(Cc4ccc(Cl)c(C(F)(F)F)c4)c3C[C@H]2CN1C(=O)c1ccccc1	-43.7% (inactive)	–

Structure (SMILES)	activity, negative = inhibition	AC50
O=[N+]([O-])c1ccc(N2CCCCC2)c(Cl)c1N1CCCCC1	–	1.41 µM (active)
Cc1cccc(CN2CCN(CC(=O)O)C2=O)c1	-2.07% (inactive)	–
Cc1ccc(NC(=O)/C(=C\c2ccc([N+](=O)[O-])cc2)NC(=O)c2ccccc2)cc1	–	1.41 µM (active)
Cc1ccc(NC(=O)c2cccc(N(C)C)c2)cc1NC(=O)c1ccc(O)cc1	42% (inactive)	–
FC(F)(F)c1ccccc1-c1nc(N2CCOCC2)c2ccccc2n1	–	15.8 µM (active)
CCCCN(C)C(=O)c1coc(=O)c2ccccc12	-26.6% (inactive)	–
CCCCC(=O)Nc1sc2c(c1C(=O)OCC)CCC(C=O)=C2Cl	–	14.1 µM (active)
CCOC(=O)c1oc2nc(CC(C)C)c3c(c2c1N)CCC3	–	11.2 µM (active)
COc1ccc(NC(=O)N2CC[C@@]3(CCCN(C(=O)c4cccc(F)c4)C3)C2)cc1	14.1% (inactive)	–
COc1ccc(C(=O)[C@H](Br)[C@H](Br)C(=O)O)cc1	-1.07% [at 11.4 µM] (inactive)	–
CC(=O)CCCCn1c(=O)c2c(ncn2C)n(C)c1=O	-8.94% [at 25.6 µM] (inactive)	–
COc1cnc(NS(=O)(=O)c2ccc(N)cc2)nc1	-19.3% [at 25.6 µM] (inactive)	–
O=C(Nc1cccc(F)c1)N1CCC2(CC1)CCN(C(=O)c1csnn1)CC2	-22.8% (inactive)	–
Oc1ccc([C@@H]2CNCCc3c2cc(O)c(O)c3Cl)cc1	14.3% (inactive)	–
COc1cccc(Cn2c(=O)c(-c3cn(C)c4ccccc34)nc3cnc(N4CCOCC4)nc32)c1	-44.4% (inactive)	–
CN(CCc1ccc(Cl)c(Cl)c1)C[C@@H](O)COc1ccc(NS(C)(=O)=O)cc1	–	2 µM (active)
Cc1onc(-c2c(Cl)cccc2Cl)c1C(=O)Nc1ccc2c(c1)OCO2	–	1.12 µM (active)
COC(=O)[C@@H]1[C@@H]2C[C@H]3c4[nH]c5ccccc5c4CCN3C[C@@H]2CC[C@@H]1OS(=O)(=O)O	-2.78% [at 11.4 µM] (inactive)	–
CO[C@@H]1/C=C\O[C@@]2(C)Oc3c(C)c(O)c4c(c3C2=O)C(=N[C@H]2CC[C@H](O)O[C@@H]2C)C=C(NC(=O)/C(C)=C\C(=O)[C@@H]2C[C@@H]2[C@@H](O)[C@H](C)[C@@H](O)[C@H](C)[C@H](OC(C)=O)[C@@H]1C)C4=O	–	2.51 µM (active)
CCN1CCc2nc(N)oc2CC1	-9.67% (inactive)	–
CC(C)(Oc1ccc(CCNC(=O)c2ccc(Cl)cc2)cc1)C(=O)O	-13.4% [at 25.6 µM] (inactive)	–
